Growth data for nine compounds are collected here from PubChem BioAssay (NCI).

Test systems include SK-MEL-2 melanoma; EKVX NSCLC; SN12C renal; UO-31 renal; TK-10 renal; ACHN renal; CAKI-1 renal; A498 renal; CCRF-CEM leukemia; MOLT-4 leukemia; SR leukemia; OVCAR-8 ovarian; OVCAR-5 ovarian; OVCAR-4 ovarian; SK-OV-3 ovarian; OVCAR-3 ovarian; HS 578T breast; NCI/ADR-RES ovarian; RPMI-8226 leukemia; IGROV1 ovarian.
Test in all cases: NCI-60 one-dose screen, 48 h (100 = growth as untreated, 0 = no growth, -100 = all killed)
Conditions in all cases: 10 µM unless noted

This is part of a sample that, as a whole, favours compounds with a hit. Of some 83,000 tested, about 20% had one in any assay.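 Single-dose data. Exposure time 48 hours. Values below 10 considered active.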 Unmarked numbers belong to inactive results. Active and inactive are the calls of the source.

As for `COc1cccc(-c2nc(-c3ccc(NC(=O)C(C)C)cc3)[nH]c2-c2ccnc(Br)c2)c1`, the growth in the test on SK-MEL-2 melanoma was 22%; in the test on EKVX NSCLC it was 45.1%; with SN12C renal, 61.7%; in the test on UO-31 renal it was 12.1%; with TK-10 renal it was 54%; in the test on ACHN renal, 28.8%. The growth was 36.2% with CAKI-1 renal; 2.23% (active) in the test on A498 renal; 21.8% with CCRF-CEM leukemia; 14.3% in the test on MOLT-4 leukemia; -14.5% (active) in the test on SR leukemia; 38.1% with OVCAR-8 ovarian. In addition, the growth with OVCAR-5 ovarian is 70.2%; with OVCAR-4 ovarian it was 33.3%; with SK-OV-3 ovarian it was 46.4%; with OVCAR-3 ovarian, 37.3%; in the test on HS 578T breast it was -13.2% (active); in the test with NCI/ADR-RES ovarian it was 46.7%.

As to `N#Cc1c(-c2ccc(Cl)cc2)nc(NCCO)[nH]c1=O`, the growth in the test on SK-MEL-2 melanoma is 94.4%; in the test on EKVX NSCLC it was 157%; in the test with SN12C renal, 96.2%; in the test with UO-31 renal, 74.5%; with TK-10 renal it was 97.9%; in the test with ACHN renal it was 101%. The growth is 94.2% in the test with CAKI-1 renal; 125% with A498 renal; 113% in the test with CCRF-CEM leukemia; 99.5% in the test with MOLT-4 leukemia; 99.5% with SR leukemia; 103% in the test on OVCAR-8 ovarian. Also, the growth with OVCAR-5 ovarian is 91.6%; in the test on OVCAR-4 ovarian it was 108%; in the test on SK-OV-3 ovarian, 102%; in the test with OVCAR-3 ovarian it was 104%; in the test on HS 578T breast, 109%; in the test on NCI/ADR-RES ovarian, 98.8%.

Regarding `CN(C)c1ccc(/C=N\Nc2cc(=O)[nH]c3ccc(Cl)cc23)cc1`, the growth was 91.2% with SK-MEL-2 melanoma; 85.7% in the test on EKVX NSCLC; 104% in the test with SN12C renal; 67.9% in the test on UO-31 renal; 127% in the test on TK-10 renal; 95.2% with ACHN renal. Also, the growth in the test on CAKI-1 renal is 90.9%; in the test with A498 renal, 123%; in the test with CCRF-CEM leukemia it was 95.4%; in the test on MOLT-4 leukemia, 87.1%; in the test on RPMI-8226 leukemia, 93.2%; in the test on OVCAR-8 ovarian, 93.4%. Besides, the growth in the test with OVCAR-5 ovarian is 101%; with OVCAR-4 ovarian, 121%; in the test with SK-OV-3 ovarian, 82.9%; with IGROV1 ovarian, 75.3%; with OVCAR-3 ovarian it was 108%; in the test on HS 578T breast it was 82.8%. The growth in the test on NCI/ADR-RES ovarian was 99.8%.

`c1ccc(-c2nc3nonc3nc2-c2ccccc2)cc1`: the growth is 79% with SK-MEL-2 melanoma; 67% with EKVX NSCLC; 68.7% with SN12C renal; 36.3% in the test on UO-31 renal; 81.4% in the test on TK-10 renal; 53.9% with ACHN renal. Further, the growth with CAKI-1 renal was 51%; in the test on A498 renal, -10.9% (active); in the test on CCRF-CEM leukemia, 80.7%; with MOLT-4 leukemia, 70.9%; in the test with RPMI-8226 leukemia, 71.9%; in the test with OVCAR-8 ovarian, 72.8%. Besides, the growth is 82.3% in the test with OVCAR-5 ovarian; 22.7% in the test with OVCAR-4 ovarian; 74% with SK-OV-3 ovarian; 60.8% in the test on IGROV1 ovarian; 12.8% in the test on OVCAR-3 ovarian; 64.3% in the test on HS 578T breast. Also, the growth with NCI/ADR-RES ovarian is 74.4%.

With `NC(=O)Nc1ccc2ncnc(Nc3ccc(Cl)cc3)c2c1`, the growth in the test with SK-MEL-2 melanoma is 127%; in the test on EKVX NSCLC, 22.4%; with SN12C renal, 81.9%; in the test with UO-31 renal, 58%; in the test on TK-10 renal, 26.5%; in the test with ACHN renal, 47.4%. The growth in the test with CAKI-1 renal is 40.1%; in the test on A498 renal, 43.4%; in the test on CCRF-CEM leukemia it was 96%; in the test on MOLT-4 leukemia, 71.2%; with RPMI-8226 leukemia it was 101%; in the test on OVCAR-8 ovarian it was 89.5%. Moreover, the growth is 83.6% in the test on OVCAR-5 ovarian; 91.9% in the test with OVCAR-4 ovarian; 30.2% with SK-OV-3 ovarian; 61% with IGROV1 ovarian; 74.2% with OVCAR-3 ovarian; 87.8% in the test with HS 578T breast. In addition, the growth with NCI/ADR-RES ovarian was 88.7%.

For the compound `CCN(CC)S(=O)(=O)c1ccc(NC(=O)CSc2nnc(C)n2-c2ccccc2)cc1`, the growth with SK-MEL-2 melanoma was 92.5%; in the test on EKVX NSCLC it was 107%; in the test with SN12C renal, 98.1%; in the test with UO-31 renal, 80.8%; in the test with TK-10 renal, 126%; in the test with ACHN renal, 98.7%. Further, the growth is 106% with CAKI-1 renal; 107% in the test on A498 renal; 97.9% in the test on CCRF-CEM leukemia; 96.2% in the test on MOLT-4 leukemia; 103% with RPMI-8226 leukemia; 102% in the test on OVCAR-8 ovarian. Besides, the growth in the test on OVCAR-5 ovarian was 95.4%; in the test with OVCAR-4 ovarian it was 102%; in the test on SK-OV-3 ovarian it was 105%; in the test on IGROV1 ovarian it was -1.42% (active); in the test with OVCAR-3 ovarian, 116%; with HS 578T breast it was 95.5%. The growth in the test on NCI/ADR-RES ovarian is 99.2%.

For `CCN(CC)Cc1cc(Nc2c3ccc(Cl)cc3nc3ccc(OC)cc23)ccc1O`, the growth was 101% in the test on SK-MEL-2 melanoma; 76.2% in the test on EKVX NSCLC; 56.6% with SN12C renal; 34.2% in the test on UO-31 renal; 96.6% with TK-10 renal; 59.7% with ACHN renal. The growth in the test on CAKI-1 renal was 69.8%; in the test with A498 renal it was 77.2%; with CCRF-CEM leukemia it was 60.4%; with MOLT-4 leukemia it was 22.6%; in the test with RPMI-8226 leukemia it was 21.7%; with OVCAR-8 ovarian, 37.5%. Besides, the growth is 51.2% with OVCAR-5 ovarian; 58.6% in the test with OVCAR-4 ovarian; 54.7% with SK-OV-3 ovarian; 29.6% in the test on IGROV1 ovarian; 56.6% in the test with OVCAR-3 ovarian; 72.7% in the test with HS 578T breast. The growth in the test on NCI/ADR-RES ovarian was 42.3%.

For the compound `CN1C(=O)N(C)C2Nn3c(s/c(=C\c4ccccc4)c3=O)=NC21` (centres undefined), the growth was 109% with SK-MEL-2 melanoma; 96.5% in the test with EKVX NSCLC; 95.6% with SN12C renal; 81.8% in the test on UO-31 renal; 115% in the test on TK-10 renal; 97.8% in the test with ACHN renal. Moreover, the growth with CAKI-1 renal is 82.7%; with A498 renal, 68%; in the test with CCRF-CEM leukemia, 99.5%; in the test on MOLT-4 leukemia, 109%; with RPMI-8226 leukemia, 101%; with OVCAR-8 ovarian, 96%. The growth was 100% in the test with OVCAR-5 ovarian; 101% in the test on OVCAR-4 ovarian; 100% in the test with SK-OV-3 ovarian; 100% with IGROV1 ovarian; 100% in the test with OVCAR-3 ovarian; 96.2% with HS 578T breast. The growth in the test with NCI/ADR-RES ovarian is 99.7%.

As to `Fc1cc(-c2nnc3sc(-c4ccc(Cl)cc4Cl)nn23)c(Cl)cc1Cl`, the growth is 94.7% in the test with SK-MEL-2 melanoma; 73.3% in the test on EKVX NSCLC; 82.8% in the test with SN12C renal; 73% in the test on UO-31 renal; 109% with TK-10 renal; 73.7% with ACHN renal. For the same compound, the growth is 86.5% with CAKI-1 renal; 109% in the test on A498 renal; -78.6% (active) with CCRF-CEM leukemia; 134% with MOLT-4 leukemia; 84% with RPMI-8226 leukemia; 82.6% in the test with OVCAR-8 ovarian. Moreover, the growth in the test on OVCAR-5 ovarian was 96.6%; with OVCAR-4 ovarian, 26.2%; in the test on SK-OV-3 ovarian, 77.1%; in the test with IGROV1 ovarian, 86.1%; with OVCAR-3 ovarian it was 99.4%; in the test on HS 578T breast, -14.7% (active). Besides, in the test on NCI/ADR-RES ovarian, the growth is 89.4%.
